Records with an inconclusive call do not appear. Activity calls are given as the source filed them. Calls follow the shape of the dose curve; as a rule, active = well fitted curve in the direction sought with a large enough effect; inconclusive = small, poorly fitted or top-dose-only effect, or another doubt; inactive = no such curve, though single readings can be large; an effect the other way counts as inactive or inconclusive.

For assay [1], the target named is Aldehyde dehydrogenase, mitochondrial (Homo sapiens) (UniProt P05091). Put plainly: qHTS for Inhibitors of the Aldehyde Dehydrogenase Family (ALDH2) Primary screen (AID 2061308). Also: nearly all actives have a fitted effect of over 55% in size.
Assay [2] concerns the target Retinaldehyde dehydrogenase 3 (Homo sapiens) (UniProt P47895). Put plainly: qHTS for Inhibitors of the Aldehyde Dehydrogenase Family (ALDH1A3) Primary screen (AID 2061315). A general note: qHTS replaces the single test concentration by a dilution series.
The target in assay [3] is Aldehyde dehydrogenase 1A1 (Homo sapiens) (UniProt P00352). Kind of assay: qHTS for Inhibitors of the Aldehyde Dehydrogenase Family (ALDH1A1) Confirmatory screens (AID 2061316). Also: potency is read from the fitted curve at half-maximal effect; nearly all actives have a fitted effect of over 65% in size.

On to `NC(=O)C1CCN(c2ncc(Br)cn2)CC1`, for which the Potency entry in assay [1] and in assay [2] was “inactive” throughout.

On to `Clc1ccccc1CSc1nc2ncc(Br)cc2[nH]1`, for which the Potency result in assay [1] and in assay [2] was “inactive” throughout.

`O=C(NCc1nnc(-c2cc3ccccc3[nH]2)o1)c1ccccc1`: the Potency result in assay [1] and in assay [2] was “inactive” in each case.

Regarding `Oc1ccc(CNCc2ccccc2F)c2cccnc12`, the Potency entry in assay [1] and in assay [2] was “inactive” in each case.

Consider `FC(F)(F)c1ccccc1-c1nc(NCc2ccc(Cl)c(Cl)c2)c2ccccc2n1`, for which the Potency result in assay [1] and in assay [2] was “inactive” throughout.

As for `CCCCN1C(=O)c2ccccc2NC1c1ccc(OC)c(COc2c(C)cc(NC(C)=O)cc2C)c1` (centres undefined), the Potency entry in assay [1] and in assay [2] was “inactive” throughout.

For `C=C1C(=O)OC2C3=C(C)C(=O)CC3C(C)CC(O)C12` (centres undefined), the Potency result in assay [1] and in assay [2] was “inactive” throughout.

As to `COc1cc(O)c(C(CC(=O)N2CCC(C)CC2)c2ccc(OC)c(OC)c2)c(OC)c1` (centres undefined), the Potency result in assay [1] and in assay [2] was “inactive” in each case.

`CC(=O)NC(c1cccs1)c1cc(F)c2cccnc2c1O` (centres undefined): the Potency entry in assay [1] and in assay [2] was “inactive” throughout.

For `Cc1ccc(OCCn2c3c(c4ccccc42)CCN(C(=O)C2CCCCC2)C3)cc1`, the Potency result in assay [1] and in assay [2] was “inactive” in each case.

Take `COc1ccccc1OCCN1CC(COc2cccc3[nH]c4ccccc4c23)OCC1=O` (centres undefined): the Potency result in assay [1] and in assay [2] was “inactive” in each case.

Take `CCN1CCCC1Cn1c(-c2ccccc2)nc2c(N(CCOC)CCOC)nc(C)nc21` (centres undefined): the Potency entry in assay [1] and in assay [2] was “inactive” in each case.

Consider `O=c1[nH]c(CCl)nc2sc3c(c12)CCC3`, for which the Potency result in assay [1] and in assay [2] was “inactive” in each case.

Take `Cc1ccc(S(=O)(=O)Nc2cnccc2C(=O)Nc2nc(-c3ccccc3F)cs2)cc1`: the Potency entry in assay [1] and in assay [2] was “inactive” throughout.

With `CSc1ccc(-c2cncc(NC(=O)c3cccs3)c2)cc1`, the Potency entry in assay [1] and in assay [2] was “inactive” throughout.

In the case of `Cc1ccc(OCCn2c(CCNC(=O)c3ccncc3)nc3ccccc32)cc1`, the Potency result in assay [1] and in assay [2] was “inactive” in each case.

Regarding `Cc1ccc(OCCn2c(CCNC(=O)C3CCCCC3)nc3ccccc32)cc1`, the Potency result in assay [1] and in assay [2] was “inactive” throughout.

For `O=C(NC(c1ccco1)c1cc(Cl)c2cccnc2c1O)c1ccccc1` (centres undefined), the Potency result in assay [1] and in assay [2] was “inactive” throughout.

On to `O=C(Nc1ccccc1)Nc1nc(Nc2cc(F)cc(F)c2)nc(NC2CCCC2)n1`, for which the Potency entry in assay [1] and in assay [2] was “inactive” each time.

With `CC(C)c1ccccc1SC1=NS(=O)(=O)c2ccccc21`, the Potency result in assay [1] and in assay [2] was “inactive” in each case.

With `O=C1CCCC2=C1C1(CCCOC1)N=C(Nc1nc3ccccc3o1)N2` (centres undefined), the Potency entry in assay [1] and in assay [2] was “inactive” each time.

On to `Fc1ccc(-c2noc(CCCCSc3nnc(-c4cccc5ccccc45)o3)n2)cc1`, for which the Potency entry in assay [1] and in assay [2] was “inactive” throughout.

As to `COc1ccc(OC)c(-c2nnc3n2N=C(c2ccc(OC)c(OC4CCCC4)c2)CS3)c1`, the Potency entry in assay [1] and in assay [2] was “inactive” each time.

Consider `CC1CC(O)/C=C/C(O)/C=C\C(=O)O1` (centres undefined), for which the Potency result in assay [1] and in assay [2] was “inactive” in each case.

On to `CC(=O)Nc1sc2c(c1-c1nc3ccccc3s1)CCCN(C(C)C)C2`, for which the Potency result in assay [1] and in assay [2] was “inactive” throughout.

Regarding `COc1cccc(C(=O)Nc2ccc(-c3nc4ccccc4[nH]3)cc2)c1`, the Potency entry in assay [1] and in assay [2] was “inactive” each time.

Regarding `Cc1ccccc1-c1nc(NCc2cccs2)c2ccccc2n1`, the Potency result in assay [1] and in assay [2] was “inactive” throughout.

Take `Cc1cnc(-c2ccccc2C(C)C)nc1NCC1CCN(c2cccnc2)C1` (centres undefined): the Potency entry in assay [1] and in assay [2] was “inactive” in each case.

Consider `C=C1C(=O)OC2/C=C(\C)CC/C=C(\C(=O)O)CC/C=C(\C)CCC12` (centres undefined), for which the Potency result in assay [1] and in assay [2] was “inactive” in each case.

Consider `Cc1cc(N[S+](=O)([O-])c2ccc(NC(=O)Cn3c(=O)oc4ccc(Cl)cc43)cc2)no1`, for which the Potency result in assay [1] and in assay [2] was “inactive” each time.

On to `CC(=O)C1CCN(c2ncc(-c3ccc4c(c3)OCCCO4)s2)CC1`, for which the Potency result in assay [1] and in assay [2] was “inactive” in each case.

On to `O=C1CCCC2=C1C(c1[nH]ncc1Cl)NC(=NCc1ccccn1)N2` (centres undefined), for which the Potency result in assay [1] and in assay [2] was “inactive” throughout.

On to `COc1cccc(NCc2ccc(O)c3ncccc23)n1`, for which the Potency entry in assay [1] and in assay [2] was “inactive” throughout.

As to `CC1(C)CCCC2(C)C1C(OC(=O)/C=C/C=C/C=O)C=C1COC(=O)C12O` (centres undefined), the Potency result in assay [1] and in assay [2] was “inactive” throughout.

`FC(F)(F)c1cc(-c2ccc(CNc3nc(-c4ccccc4C(F)(F)F)nc4ccccc34)cc2)ccc1Cl`: the Potency entry in assay [1] and in assay [2] was “inactive” in each case.

For `CCOC(=O)c1csc(NC(=O)c2ccncc2NS(=O)(=O)c2ccc(C)cc2)n1`, the Potency result in assay [1] and in assay [2] was “inactive” each time.

As to `N=c1c2c(ccn1Cc1ccccc1)Oc1ccc3ccccc3c1C2c1ccccc1` (centres undefined), the Potency entry in assay [1] and in assay [2] was “inactive” each time.

As for `N[C@@H](Cc1ccc(OS(=O)(=O)c2ccccn2)cc1)C(=O)N1CCN(c2ccccc2)CC1`, the Potency entry in assay [1] and in assay [2] was “inactive” each time.

For `NC(=O)C1CCN(c2ncc(Br)s2)CC1`, the Potency result in assay [1] and in assay [2] was “inactive” each time. In addition, in assay [3], the Potency was 4.49 µM (active).

As to `COc1ccc(NC(=O)c2[nH]c(C)c(C(C)=O)c2C)cc1S(=O)(=O)Nc1ccc(C#N)cc1`, the Potency result in assay [1] and in assay [2] was “inactive” throughout. In assay [3], the Potency is 11.3 µM (active).

Consider `CN1CCC(N(Cc2cccs2)c2ccccc2)CC1`, for which the Potency result in assay [1] and in assay [2] was “inactive” each time.
